# Assay outcomes (PubChem)
# In the library only some 0.52% were active in any assay of this set; here they are far more common.
# S aureus helic = S. aureus DNA helicase inhibition; purified S. aureus helicase, fluorescence unwinding assay; inhibition, % (concentration not given with the values); 120,000 tested, 0.05% active; AID 485395; in the data active = inhibition above about 25%, passing the limit was not always enough;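 also: 0% = mean of negative control wells and 100% = mean of positive control wells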
# Sa growth 42C = blocks Staphylococcus aureus growth | 170,000 tested, 0.53% active | relative growth, % (test concentration not listed) | S. aureus RN4220 growth, OD600, 20 h, 42 °C; stronger effect = lower value | AID 720641;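 active = relative growth at most 50% at the other temperature and 20+ points below 30 °C, or under 10% at both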
# Starred values were filed as active, the others as inactive; nt = not tested or not shown; ! = not confirmed by another sample.
SMILES,S aureus helic,Sa growth 42C
O=C(CCN1C(=O)c2ccccc2C1=O)Oc1cccc2cccnc12,-8,-0.6*
CCCCN(Cc1ccco1)C(=O)Cn1nc(Cc2ccncc2)c2ccccc2c1=O,4,92
COc1ccc(-c2cc(=NCCc3ccccc3)c3cc(C)ccc3o2)cc1,46*,14
CCN(CC)C(=O)/C(C#N)=C/c1cc(Br)cs1,-6,93
N#Cc1cc2ccc(O)cc2oc1=N,-237,55
CN1CCc2nc(NC(=O)Cc3coc4cc5c(cc34)CCC5)sc2C1,42,107
CCCCn1c(CNC(=O)c2ccccc2F)nnc1SCC(=O)OC,4,111
Cc1n[nH]c(C)c1CCC(=O)O,5,108
Cc1ccc(C(C)C)c(OCCCCn2ccnc2)c1,4,-0.7*
O=C(CSc1nc(-c2ccccc2)cs1)N1CCOCC1,20,102
COC(=O)c1ccccc1NC(=O)CN1C(=O)CSc2ncccc21,-1,92
O=C(Cn1nnc(-c2cccc(C(F)(F)F)c2)n1)c1ccc2c(c1)OCCO2,13,90
CCN1CCN(Cc2ccc(NC(=O)c3cc4ccc5cccnc5c4[nH]3)cc2)CC1,91*,101
Cc1ccc(S(=O)(=O)NC(=O)Oc2cccc3cccnc23)cc1,8,0.2*
COc1cccc(NCc2nnc(SC(C)c3nc4ccccc4c(=O)[nH]3)n2C2CCCCC2)c1 (stereo not given),6,119
CN(C)c1cc(NC(=O)Nc2ccccc2)c2ccccc2n1,31,0.0*
CN(C)c1ccc(/C=C2\CCC(C3CCCC3)C2=O)cc1 (stereo not given),3,95
COc1ccc(CNC(=O)Cn2cnc3ccccc32)cc1OC,41*,82
CC(C)NS(=O)(=O)c1ccc(NC(=O)C2CC2C)cc1 (stereo not given),2,101
CN(C)c1ccc(Nc2nc(-c3cccnc3)nc3ccccc23)cc1,12,0.2*
Cc1ccc2[nH]c(=O)c(CN(CCCO)C(=O)NC3CCCCC3)cc2c1,5,96
CCS(=O)(=O)c1ncc(Cl)c(C(=O)N(Cc2ccccc2)c2ccc(OC)cc2)n1,nt,5.0*
CCOC(=O)c1c(N)sc(SC#N)c1-c1ccccc1,21,4.9*
CC(C)CS(=O)(=O)c1oc(-c2ccc(F)cc2)nc1S(=O)(=O)c1ccccc1,nt,1.0*
CC(C)(Oc1ccc(C#N)cc1)C(=O)Nc1ccccc1,nt,103
SMILES,S aureus helic,Sa growth 42C
O=C(O)/C=C/C(=O)Nc1ccc(SC(F)(F)F)cc1,-20,100
CCCCC(=O)Nc1nnc(-c2ccc(Cl)cc2)o1,21,-0.3*
Cc1ccc(C(=O)CC(=O)c2ccccc2O)cc1,2,0.8*
CCOc1cccc(C2c3c(-c4cc(C)ccc4O)n[nH]c3C(=O)N2Cc2ccco2)c1 (stereo not given),nt,35*
O=C1C=CC(=O)N1CCc1ccccc1,17,19
Nc1nnc(SCC(O)Cn2c3c(c4ccccc42)CCCC3)s1 (stereo not given),-13,77
O=c1[nH]c(-c2ccccc2)cs1,-15,90
CCCCC(=O)OC1=C(C(=O)c2ccccc2)N(CCC)S(=O)(=O)c2ccccc21,nt,4.0*
COc1ccc(O)c(C(=O)c2cnc(Nc3nc(C)c4ccccc4n3)nc2)c1,-10,187
OCC12C3CC4C5C3C1C5C(F)(F)C42 (stereo not given),2,79
Cn1c(=N)n(CC(=O)c2ccc(-c3ccccc3)cc2)c2ccccc21,8,117
Cc1c(C(=O)Oc2cccc3cccnc23)oc2ccccc12,3,97
Cc1cc(F)c(F)cc1C(=O)N1CCN(C)CC1,7,108
COc1cccc2c1CCN(Cc1cccc(C)c1)C2=O,-2,5.1*
Clc1ccc(/C=N/c2ccccn2)cc1,12,1.3*
O=C(c1ccco1)N(Cc1ccccc1)Cc1cn(-c2ccccc2)nc1-c1cccs1,9,113
CN(C)CCCNc1ncnc2c1oc1ccccc12,-11,82
CCCN(CCC)Cn1nc(-c2ccc3c(c2)OCO3)oc1=S,12,39*
COc1ccc(C2(C#N)CCOCC2)cc1,3,108
C=CCN1CCN(C(=O)c2ccc(Br)cc2)CC1,16,99
Cc1ccc(Oc2ncccc2C(=O)O)cc1,nt,121
c1ccc(-c2ccc3c(c2)c2c4n3CCNC4CCC2)cc1 (stereo not given),14,0.3*
Cc1ccccc1NS(=O)(=O)C(F)(F)F,-16,93
COC(=O)c1cc(=O)n(-c2cc(Cl)cc(Cl)c2)[nH]1,40,13*
O=C(CSc1oc(-c2ccc(Cl)cc2)nc1S(=O)(=O)c1ccccc1)N1CCCC1,-13,94
CCCCc1ccc(C(=O)Nc2cc3cccc(OC)c3oc2=O)cc1,-4,107
Fc1ccc(-c2csc(-c3cccs3)n2)cc1,nt,45*
Nc1ccccc1N1CCCC1,11,2.8*
N=C(N)SCC1CN=C(Nc2ccccc2)S1 (stereo not given),7,115
